# According to PubChem BioAssay (NCATS):
# Several values for one entry are separate records, joined by “and”; a condition that tells them apart may be missing. Equal entries are not always repeated. Records with an inconclusive call do not appear. A number with no mark means an inactive call. Activity calls are given as the source filed them. Calls come from the whole dose curve; as a rule, active = well fitted curve in the direction sought with a large enough effect; inconclusive = small, poorly fitted or top-dose-only effect, or another doubt; inactive = no such curve, though single readings can be large; an effect the other way counts as inactive or inconclusive.
# Experiments:
# [1] = Viability qHTS for spleen associated tyrosine kinase inhibitor (SYKi) drug resistant MV4-11 cells (AID 1963824); conditions: SYKi-resistant MV4-11 viability, CellTiter-Glo, 72 h; series mostly up to 45 µM; note: nearly all actives have a fitted effect of over 35% in size; note: potency is the fitted concentration of half-maximal effect
# How it was run: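 SYK inhibitor-resistant MV4-11 AML cells, 500 per well, added to predispensed compounds and incubated 72 hr at 37 C, 5% CO2. Viability measured by CellTiter-Glo luminescence after 10 min at room temperature.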
# [2] = Cellular viability qHTS for adrenocortical cancer (ACC) cell line SW-13 (AID 1963989); conditions: SW-13 ACC cells viability, CellTiter-Glo, 48 h; activity (max response): hits give low values; note: nearly all actives have a fitted effect of over 65% in size; note: potency is the fitted concentration of half-maximal effect;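 for activity (max response): cells grown in serum-free medium with ITS supplement; % is set by controls: 0 for no effect and ±100 for the full control effect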
# How it was run: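 Luminescent ATP read-out (CellTiter-Glo, 20 min at room temperature) measured metabolically competent SW-13 cells after 48 h compound treatment. Final concentrations spanned up to 46 uM; bortezomib served as positive control.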
# [3] = Cellular viability qHTS for adrenocortical cancer (ACC) cell line NCI-H295R (AID 1963990); conditions: CellTiter-Glo ATP luminescence, 48 h; series mostly up to 46.1 µM; note: nearly all actives have a fitted effect of over 60% in size; note: potency is the fitted concentration of half-maximal effect
# How it was run: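 IC50 and maximal efficacy derive from four-parameter logistic modelling of titration curves, with reads scaled between DMSO-only wells (0%) and doxorubicin hydrochloride (100% inhibition). Compounds spanned up to 46 uM over 48 h.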
# [4] = Quantitative highthroughput screen to assess conditional lethalithy of P12 Ichikawa cells grown in Human Plasma-Like Medium with dialyzed fetal bovine serum (HPLM+ds) (AID 1963879); conditions: ATP luminescence, 48 h; Potency: viability; series mostly up to 45.8 µM; note: nearly all actives have a fitted effect of over 35% in size
# How it was run: (§1)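 Each medium arm—HPLM with 10% dialyzed FBS, or RPMI1640 with 5 mM glucose and 10% untreated or dialyzed FBS—was screened against an 11-point, 3-fold compound titration for 48 h at 37 °C, with CellTiter-Glo luminescence as endpoint.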
# [5] = Quantitative highthroughput screen to assess conditional lethalithy of P12 Ichikawa cells grown in RPMI1640 with dialyzed fetal bovine serum (RPMI+ds) (AID 1963880); conditions: ATP luminescence, 48 h; Potency: P12-Ichikawa viability; series mostly up to 45.8 µM;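 note: 100% = DMSO wells and 0% = empty wells on each plate; nearly all actives have a fitted effect of over 35% in size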
# How it was run: as §1
# [6] = Quantitative highthroughput screen to assess conditional lethalithy of SEM cells grown in RPMI1640 with dialyzed fetal bovine serum (RPMI+ds) (AID 1963884); conditions: SEM B-ALL cells, RPMI+dialyzed FBS, CellTiter-Glo viability, 48 h; series mostly up to 45.8 µM;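 note: 100% = DMSO control wells and 0% = empty wells without cells; nearly all actives have a fitted effect of over 35% in size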
# How it was run: as §1
smiles,measurement,setting,value
CCC(=O)O[C@@H]1C=C2CCC3C(CCC4(C)C3CC[C@@H]4OC(=O)CC)C2CC1 (stereo not given in full),Potency,[1],inactive
same,activity (max response),[2],1.7%
COP(=O)(OC)C(O)C(Cl)(Cl)Cl (stereo not given),Potency,[1],inactive
same,activity (max response),[2],6.64%
same,Potency,[3],inactive
Cc1cc(SCc2sc(-c3ccc(C(F)(F)F)c(F)c3)nc2C)ccc1OCC(=O)O,Potency,[1],18.6 µM (active)
same,Potency,[4],inactive
same,Potency,[5],inactive
same,Potency,[6],inactive
same,Potency,[3],inactive
c1ccc2nc(N3CCNCC3)ccc2c1,Potency,[1],inactive
same,activity (max response),[2],-8.05%
same,Potency,[3],inactive
C/C=C(/C)C(=O)O[C@H]1C(C)=C2[C@H]([C@@H]1OC(=O)CCCCCCC)[C@@](C)(OC(C)=O)C[C@H](OC(=O)CCC)[C@@]1(O)[C@H]2OC(=O)[C@@]1(C)O,Potency,[1],18.4 nM (active) and 3.7 nM (active)
same,Potency,[2],0.0447 µM (active)
same,Potency,[3],1.78 µM (active)
N#Cc1nn(-c2c(Cl)cc(C(F)(F)F)cc2Cl)c(N)c1S(=O)C(F)(F)F (stereo not given),Potency,[1],10.6 µM (active)
same,Potency,[2],5.8 µM (active)
same,Potency,[3],2.59 µM (active)
CC1=C2C[C@H]3[C@@H](CC=C4C[C@@H](O)CC[C@@]43C)[C@@H]2CC[C@]12O[C@@H]1C[C@H](C)CN[C@H]1[C@H]2C,Potency,[1],14.8 µM (active)
same,activity (max response),[2],-8.25%
same,Potency,[3],inactive
CCC(C)(C)c1ccc(O)cc1,Potency,[1],inactive
same,activity (max response),[2],0.304%
same,Potency,[3],inactive
CC(=O)OC[C@H]1O[C@@H]([S-])[C@H](OC(C)=O)[C@@H](OC(C)=O)[C@@H]1OC(C)=O.CC[PH+](CC)CC.[Au],Potency,[1],0.235 µM (active)
same,Potency,[3],0.631 µM (active)
COc1ccc(C(c2ccc(OC)cc2)C(Cl)(Cl)Cl)cc1,Potency,[1],21.5 µM (active)
same,Potency,[2],28.2 µM (active)
same,Potency,[3],28.2 µM (active)
